From PubChem BioAssay (NCI)
This is part of a sample that, as a whole, favours compounds with a hit. Of some 79,000 tested, about 15% had one in any assay. The source made the active and inactive calls. Cut-off read from the data, not from the text of the source: active = growth inhibition above about 70%; inactive = the rest.

Experiments:
[1] = NCI Yeast Anticancer Drug Screen. Data for the rad50 strain (AID 155);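 note: 0% = growth of vehicle-only cultures of the same strain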; conditions: S. cerevisiae rad50 strain growth inhibition; at 50.0 µM; stronger effect = higher value
Method in brief: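 Yeast carrying a defined DNA repair defect were exposed to test compounds, and growth was compared with vehicle-treated controls to give percent inhibition.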

[2] = NCI Yeast Anticancer Drug Screen. Data for the mec2-1 strain (AID 157); conditions: S. cerevisiae mec2-1 strain, at 50.0 µM, stronger effect = higher value
Method in brief: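 Vehicle-treated cultures served as reference for growth inhibition of compound-exposed mec2-1 yeast.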

[3] = NCI Yeast Anticancer Drug Screen. Data for the sgs1 mgt1 strain (AID 161);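 note: 0% = growth of cultures given vehicle only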; conditions: S. cerevisiae sgs1 mgt1 strain, at 50.0 µM, stronger effect = higher value
Method in brief: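 Read-out: growth inhibition vs vehicle controls. Cells: mutant yeast strain deficient in DNA damage repair.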

[4] = NCI Yeast Anticancer Drug Screen. Data for the cln2 rad14 strain (AID 165);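 note: 0% = growth equal to vehicle treated cultures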; conditions: S. cerevisiae cln2 rad14 strain, at 50.0 µM, stronger effect = higher value
Method in brief: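 Each compound was tested on cln2 rad14 yeast. Inhibition of growth was calculated against vehicle-exposed controls.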

[5] = NCI Yeast Anticancer Drug Screen. Data for the bub3 strain (AID 167); conditions: S. cerevisiae bub3 mutant strain, at 50.0 µM, stronger effect = higher value
Method in brief: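 Compounds were applied to a genetically altered yeast strain carrying a cell-cycle control defect. Growth inhibition was scored against vehicle-treated controls.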

[6] = NCI Yeast Anticancer Drug Screen. Data for the mlh1 rad18 strain (AID 175); conditions: S. cerevisiae mlh1 rad18 strain growth inhibition; at 50.0 µM; stronger effect = higher value
Method in brief: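 Vehicle-treated cultures served as the reference for growth inhibition in a yeast strain carrying DNA damage repair alterations exposed to each compound.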

Measured: growth inhibition

CC(=O)C1=C2CCC3C(CCC4CC(O)CCC43C)C2CC1 (configuration not stated)
inactive: [1] -3.95% | [2] -3.35% | [3] 10.9% | [4] -9.45% | [5] -8% | [6] 11.2%

C=C(C)CN(CC(=C)C)c1nc(N)nc(N)n1
inactive: [1] -35.2% | [2] -2.95% | [3] -21.9% | [4] -43.5% | [5] -2.1% | [6] -13.1%

Cn1cc(/C=C\C(=O)O)c2ccccc21
inactive: [1] -10.7% | [2] -0.6% | [3] 6.7% | [4] -35.2% | [5] -26.9% | [6] 6.4%

CCCCC(=O)CCC(=O)O
inactive: [1] 9.7% | [2] 11.6% | [3] 4.95% | [4] 13.8% | [5] 9.7% | [6] 12.7%

OCC#C[C@@H]1CC[C@H]1C#CCO
inactive: [1] 7.3% | [2] -3.3% | [3] 6.3% | [4] 2.3% | [5] 2.6% | [6] -6%

COc1ccc2c3c(c(C(=O)O)oc13)CCC2
inactive: [1] 3.85% | [2] -3.05% | [3] -3.8% | [4] -5.8% | [5] -15.3% | [6] 16.8%

CCCCCCCCCCCCCCCCSc1cccc(C)c1
inactive: [1] 17.7% | [2] 3.65% | [3] 22.1% | [4] -13.2% | [5] 1.3% | [6] 17.1%

O=C(C[n+]1ccccc1Cl)c1ccc(I)cc1
inactive: [1] 18.2% | [2] 24.8% | [3] 53% | [4] 9.05% | [5] 19.9% | [6] 56.8%

Oc1ccc(N=Nc2ccccc2)c(O)c1
inactive: [1] 54% | [2] 29.1% | [3] 43.5% | [4] -18.9% | [5] 46% | [6] 64%

CCCC(C)(C)COC(=O)Cc1ccccc1
inactive: [1] 40.3% | [2] 42% | [3] 55.9% | [4] 23.8% | [5] 23.6% | [6] 46.2%

NCCCC(=O)NCCCCCCCCCCNC(=O)CCCN
inactive: [1] 29.3% | [2] 18% | [3] 19% | [4] 15.6% | [5] -4.45% | [6] 24.4%

Cc1nc(N)nc(C)c1N=Nc1cccc(Cl)c1
inactive: [1] 2.05% | [2] 11.6% | [3] 9.35% | [4] -32.8% | [5] 21.6% | [6] 3.85%

C/C(=C/c1c(C)[nH]c(=O)[nH]c1=O)C(=O)O
inactive: [1] 10.9% | [2] 13.6% | [3] -3.75% | [4] -29.8% | [5] 8.75% | [6] -3.75%

Oc1c(/N=N/C(=S)NCCCN2CCN(CCCNC(=S)/N=N/c3[nH]c4ccccc4c3O)CC2)[nH]c2ccccc12
inactive: [1] 22.8% | [2] 6.45% | [3] 20.6% | [4] -2.7% | [5] -17.8% | [6] 14.9%

CCCCc1c(O)c2c(=O)[nH]c(C)nc2oc1=O
inactive: [1] -9.8% | [2] -5.95% | [3] -9.65% | [4] -13.2% | [5] -32.4% | [6] 10.9%

CCCCc1ccc(-n2c(C)nc3[nH]cc(C)c3c2=N)cc1
inactive: [1] -1.35% | [2] -10.9% | [3] -3.5% | [4] -1.75% | [5] -2.5% | [6] -3.75%

CN1CCC(c2ccccc2)(c2ccccc2)OC1
inactive: [1] 3.7% | [2] 6.85% | [3] 6.9% | [4] -8.45% | [5] 9.95% | [6] 5.15%

Cc1cccc(C(=O)NN)c1O
inactive: [1] -1.7% | [2] -14.7% | [3] -6.25% | [4] 5.7% | [5] 23.9% | [6] 22.2%

O=C(O)/C(Cl)=C(\Cl)C(=O)NC1C2CC3CC(C2)CC1C3 (configuration not stated)
inactive: [1] 14.4% | [2] 10.3% | [3] 13.8% | [4] 28.8% | [5] 3.6% | [6] 19.6%

CCOC(=O)CCC(=O)Oc1cccc2c1C(=O)c1c(OC(=O)CCC(=O)OCC)cccc1C2=O
inactive: [1] 40.5% | [2] 37% | [3] 9.8% | [4] 17.2% | [5] 6.45% | [6] 47.7%

CC(=O)/C(=C\I)c1ccccc1
active: [1] 87.8% | [2] 91.8% | [3] 85.4% | [4] 89.9% | [5] 89.5% | [6] 85.5%

NC(=O)C(=O)CC(=O)c1ccccc1NC1=CC(=O)C(=O)c2ccccc21
inactive: [1] 41% | [2] 29.1% | [3] 20.4% | [4] 30.4% | [5] 36.4% | [6] 37.5%

CCN(CC)C(=O)Cc1c(C(=O)N(CC)CC)c(=O)nc2sccn12
inactive: [1] -27.2% | [2] -15.8% | [3] -30.8% | [4] -23.3% | [5] -25% | [6] -43.6%

CC(C)CCc1c(Cl)nc(Cl)nc1Cl
inactive: [1] 32.2% | [2] 38.6% | [3] 33.6% | [4] 10.1% | [5] 43.9% | [6] 16.9%

CN(C)CCC1(C2=CCCC2)CC/C(=C\c2ccc3c(c2)OCO3)C1=O (configuration not stated)
inactive: [1] 4.85% | [2] -13.7% | [3] -22.2% | [4] 16.4% | [5] -2.55% | [6] 17.5%

O=NN(CCCl)C(=O)NCc1ccc[n+]([O-])c1
inactive: [1] 19.7% | [2] 8.6% | [3] -2% | [4] 4.25% | [5] 2.2% | [6] 8.2%

CCCCCCCCCCCCCCCC(=O)Nc1ccn(C2OC(CO)C(O)C2O)c(=O)n1 (configuration not stated)
inactive: [1] -1.45% | [2] -19.9% | [3] 6.75% | [4] 10.1% | [5] -6.8% | [6] -14.7%

CCCC(CCC)C(=O)O
inactive: [1] -18% | [2] 3.45% | [3] -8.75% | [4] 7.9% | [5] -10.8% | [6] -1.05%

N#Cc1c(-c2ccccc2)c(C#N)c(=S)n(C2OCC(O)C(O)C2O)c1N (configuration not stated)
inactive: [1] -23.6% | [2] -2.2% | [3] -10% | [4] -38.5% | [5] 3.05% | [6] -15.1%

COc1cc(C(=O)O)c(C(=O)O)cc1OC
inactive: [1] 2.6% | [2] 21.4% | [3] 20.5% | [4] -29.1% | [5] 2.45% | [6] 0.5%

Cc1cccc(C(=O)OCCBr)c1
inactive: [1] 27.1% | [2] 3.95% | [3] 13.7% | [4] -28.4% | [5] 9.9% | [6] 10.9%

O=C(O)c1cc(=O)[nH]c(=O)[nH]1.[Cu+2]
inactive: [1] -15.8% | [2] 8.7% | [3] -18.4% | [4] -35.3% | [5] -30.4% | [6] -16.2%

COC1CCCC2CC3=C(CCCC3)OC21 (configuration not stated)
inactive: [1] -6.45% | [2] 3.5% | [3] 5.1% | [4] -101% | [5] -14% | [6] -13.5%

O=C(O)CC(/C=C\C(=O)C(=O)O)=C\O
inactive: [1] -6.6% | [2] -6.4% | [3] -11.6% | [4] 3.6% | [5] 4.15% | [6] -10.2%

C=C(Br)CNC(=O)Nc1ccccn1
inactive: [1] -10.2% | [2] 4.55% | [3] -3.3% | [4] -4.15% | [5] -4.85% | [6] -8.75%

CCN(CC)c1ccc2c(C)c(Cc3ccccc3)c(=O)oc2c1
inactive: [1] 1.8% | [2] -22.8% | [3] 24.6% | [4] 7.7% | [5] 31.9% | [6] 0.7%

O=C(O)c1[nH]c(=O)[nH]c(=O)c1C(=O)O
inactive: [1] -20.6% | [2] 0.55% | [3] -15.1% | [4] 18.8% | [5] -17.6% | [6] -15%

C=C1C(=O)OC2CC3(CO3)C3C(O)C(O)CC3(C)CC12 (configuration not stated)
inactive: [1] 2.4% | [2] 2.45% | [3] -14.2% | [4] -13.6% | [5] -42.5% | [6] -70.7%

Cc1[nH]c2ccccc2c1CC1CC(=O)OC1=O (configuration not stated)
inactive: [1] -8.35% | [2] -18.6% | [3] 12.5% | [4] 6.3% | [5] -9.15% | [6] -7.15%

COc1cc2c(c(OC)c1OC)C(=O)[C@@H](O)[C@H]2N
inactive: [1] -10.4% | [2] -31.9% | [3] -13% | [4] -25.5% | [5] -23.8% | [6] -41.5%

O=C(O)CCS(=O)(=O)CCC(=O)O
inactive: [1] -8.4% | [2] 0.8% | [3] -21.4% | [4] -30% | [5] 8.6% | [6] 22.8%

Cc1ccc2c(c1)C(C)(C)C(C)C2(C)C (configuration not stated)
inactive: [1] -3.05% | [2] -8.2% | [3] -13.8% | [4] -19.9% | [5] 9.25% | [6] 21.3%
